# Results reported in PubChem BioAssay (Tox21).
# Results filed as inconclusive are left out. A call without a number means that no potency is given here. Some structures have more than one record in an assay (separate samples or runs), and their calls can disagree. Active and inactive are the calls of the source. Unless noted, the call rests on the fitted dose curve; in most records, active means well fitted curve in the direction sought with a large enough effect in the repeat runs; inconclusive means weak or mixed curves; inactive means no such curve, though single readings can be large; an effect the other way counts as inactive or inconclusive.
# What was measured:
# [1] = A CellTox Green Cytotoxicity Assay to monitor cytotoxicity in HEK293 cells - 32 hour (AID 1224881); further: nearly all actives have a fitted effect of over 40% in size
# Outline: (§1)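 Each value comes from one timepoint of a single continuous run in which HEK293 cells with CellTox Green were exposed to compound for up to 40 h at 37 C, dye fluorescence rising with cell death.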
# [2] = A CellTox Green Cytotoxicity Assay to monitor cytotoxicity in HepG2 cells - 0 hour (AID 1224882); further: nearly all actives have a fitted effect of over 35% in size
# Outline: (§2)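 Continuous culture of HepG2 cells with a membrane-impermeant DNA dye; rising fluorescence marks dead cells. Compound exposure lasted up to 40 h at 37 C, with reads every 8 h from 0 h.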
# [3] = A CellTox Green Cytotoxicity Assay to monitor cytotoxicity in HepG2 cells - 32 hour (AID 1224883); further: nearly all actives have a fitted effect of over 50% in size
# Outline: as §2
# [4] = A CellTox Green Cytotoxicity Assay to monitor cytotoxicity in HEK293 cells - 8 hour (AID 1224884); further: nearly all actives have a fitted effect of over 35% in size
# Outline: as §1
# [5] = qHTS RealTime-Glo MT Cell Viability Assay in HEK293 cells - 24 hour (AID 1224886); further: top concentration of the series differs between compounds; nearly all actives have a fitted effect of over 50% in size
# Outline: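 HEK293 cells seeded with NanoLuc/prosubstrate reagent, rested 5 h at 37 C, then dosed and kept at 37 C up to 40 h. Nonlytic real-time luminescence from viable cells read at 0, 8, 16, 24, 32 and 40 h.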
# [6] = qHTS RealTime-Glo MT Cell Viability Assay in HEK293 cells - 8 hour (AID 1224887); further: top concentration of the series differs between compounds; nearly all actives have a fitted effect of over 50% in size
# Outline: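 qHTS format; HEK293 cells with NanoLuc/prosubstrate reagent, 37 C/5% CO2 for 5 h pre-dosing; compounds 23 nL in DMSO; luminescence at each time point reflects viable cells.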
# [7] = A CellTox Green Cytotoxicity Assay to monitor cytotoxicity in HEK293 cells - 16 hour (AID 1224888); further: nearly all actives have a fitted effect of over 35% in size
# Outline: as §1
# [8] = qHTS RealTime-Glo MT Cell Viability Assay in HepG2 cells - 0 hour (AID 1224889); further: nearly all actives have a fitted effect of over 50% in size; further: potency means the concentration at half of the fitted maximal effect
# Outline: (§3)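 HepG2 cells (600/well) were dispensed with RealTime-Glo reagents, incubated 5 h at 37 °C, then treated with compounds in DMSO for up to 40 h. Nonlytic NanoLuc luminescence reflecting viable cells was read at each stated time point.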
# [9] = A CellTox Green Cytotoxicity Assay to monitor cytotoxicity in HepG2 cells - 8 hour (AID 1224890); further: nearly all actives have a fitted effect of over 45% in size
# Outline: as §2
# [10] = qHTS assay to identify small molecule antagonists of the estrogen receptor alpha (ER-alpha) signaling pathway using the BG1 cell line in the presence of 0.1 nM 17-beta-estradiol - cell viability counter screen (AID 1259241); further: nearly all actives have a fitted effect of over 40% in size
# Outline: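 CellTiter-Fluor read (30 min, 37C) on ER-alpha/ERE-luc VM7Luc4E2 cells; 22 hr compound treatment; agonist 0.1 nM E2 final; same-well multiplex.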
# [11] = qHTS assay to identify small molecule antagonists of the androgen receptor (AR) signaling pathway using the MDA cell line in the presence of 0.5 nM R1881 - cell viability counter screen (AID 1259242); further: nearly all actives have a fitted effect of over 45% in size
# Outline: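 Fluorescence from CellTiter-Fluor, which reports protease activity of live cells, was read 30 min after reagent addition to MDA-kb2 cells that had been incubated 16 hr with compound and 0.5 nM R1881.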
# [12] = target: Estrogen receptor (Homo sapiens) (UniProt P03372); test: qHTS assay to identify small molecule antagonists of the estrogen receptor alpha (ER-alpha) signaling pathway using the BG1 cell line in the presence of 0.1 nM 17-beta-estradiol (AID 1259244); further: nearly all actives have a fitted effect of over 50% in size
# Outline: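 Quantitative high-throughput screen in VM7Luc4E2 cells: compound plus 0.1 nM E2 (final), 22 h, 37C, 5% CO2; ONE-Glo added, 30 min room temperature, luminescence measured.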
# [13] = qHTS assay to identify small molecule phospholipidosis (PLD) inducers (AID 1259344; active means well fitted curve in the direction sought with a large enough effect; an effect the other way counts as inactive or inconclusive)
# Outline: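 HepG2 cells, 900/well, treated with compound plus LipidTOX Red for 24 h at 37 C; amiodarone positive and DMSO negative controls. Fixed with paraformaldehyde/Hoechst, then high-content imaging scored LipidTOX pit count and integrated intensity per well and per cell.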
# [14] = qHTS assay to identify small molecule HDAC inhibitors (AID 1259364); further: top concentration of the series differs between compounds; nearly all actives have a fitted effect of over 45% in size
# Outline: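 Endogenous HDAC class I/II activity was measured in wild-type HCT-116 cells by HDAC-Glo luminescence after 2 h compound treatment.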
# [15] = qHTS assay to identify small molecule HDAC inhibitors - cell viability counter screen (AID 1259365)
# Outline: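 To flag cytotoxic hits, 1,500 wild-type HCT-116 cells per well, plated the day before, receive test compounds for 2hr at 37 C before CellTiter-Glo reagent and a luminescence read.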
# [16] = qHTS assay to identify small molecule agonists of the sonic hedgehog signaling (Shh) pathway - cell viability counter screen (AID 1259366); further: nearly all actives have a fitted effect of over 50% in size
# Outline: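 Fluorescence from CellTiter-Fluor reports live cells in this counter screen. NIH/3T3-derived Gli1-Luc reporter cells receive test compounds for 24hr at 37C; reagent goes in at 23hr.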
# [17] = qHTS assay to identify small molecule antagonists of the sonic hedgehog signaling (Shh) pathway - cell viability counter screen (AID 1259367); further: nearly all actives have a fitted effect of over 55% in size
# Outline: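 NIH/3T3-derived Gli1-Luc reporter cells, 2,000/well, plated 4 hr before compound addition, then stimulated with conditioned medium for 24 hr at 37C. Viability measured in the same wells by CellTiter-Fluor fluorescence, reagent added at 23 hr for 1 hr.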
# [18] = qHTS assay to identify small molecule agonists of the sonic hedgehog signaling (Shh) pathway (AID 1259368; calls by dose curve;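 further: NIH/3T3-derived 3T3Gli1-Luc cells carrying a stable Gli1-driven firefly luciferase reporter; series mostly up to about 92 µM; nearly all actives have a fitted effect of over 15% in size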)
# Outline: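 Luminescent signal was taken as a measure of Gli1-controlled luciferase expression in stably transfected NIH/3T3-derived cells that had been treated for 24 hr with compounds delivered in DMSO.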
# [19] = qHTS RealTime-Glo MT Cell Viability Assay in HepG2 cells - 16 hour (AID 1224885); further: nearly all actives have a fitted effect of over 50% in size
# Outline: as §3
# [20] = target: Androgen receptor (Homo sapiens) (UniProt P10275); test: qHTS assay to identify small molecule antagonists of the androgen receptor (AR) signaling pathway using the MDA cell line in the presence of 0.5 nM R1881 (AID 1259243); further: nearly all actives have a fitted effect of over 50% in size; further: potency means the concentration at half of the fitted maximal effect
# Outline: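 Inhibition of R1881 (0.5 nM final) induced reporter signal was measured in human MDA-kb2 cells; note the MMTV promoter also responds to GR. Exposure lasted 16 hr at 37C.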
# Sequence of Estrogen receptor (Homo sapiens) (P03372 whole entry, looked up): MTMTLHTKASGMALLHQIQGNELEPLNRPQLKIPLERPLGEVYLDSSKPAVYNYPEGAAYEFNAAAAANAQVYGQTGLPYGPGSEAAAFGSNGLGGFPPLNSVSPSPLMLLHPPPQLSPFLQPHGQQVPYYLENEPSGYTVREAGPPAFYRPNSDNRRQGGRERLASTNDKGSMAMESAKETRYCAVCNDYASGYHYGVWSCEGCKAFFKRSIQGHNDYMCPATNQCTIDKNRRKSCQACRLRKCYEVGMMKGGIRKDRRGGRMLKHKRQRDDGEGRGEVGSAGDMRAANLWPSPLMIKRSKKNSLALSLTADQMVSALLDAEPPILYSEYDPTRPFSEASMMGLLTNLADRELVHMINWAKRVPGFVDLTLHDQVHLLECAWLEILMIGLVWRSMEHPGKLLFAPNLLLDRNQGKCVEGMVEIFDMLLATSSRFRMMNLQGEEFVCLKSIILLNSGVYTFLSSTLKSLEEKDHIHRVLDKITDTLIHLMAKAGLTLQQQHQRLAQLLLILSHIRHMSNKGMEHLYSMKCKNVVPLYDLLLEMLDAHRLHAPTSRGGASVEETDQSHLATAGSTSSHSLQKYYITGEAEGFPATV
# Sequence of Androgen receptor (Homo sapiens) (P10275 whole entry, looked up): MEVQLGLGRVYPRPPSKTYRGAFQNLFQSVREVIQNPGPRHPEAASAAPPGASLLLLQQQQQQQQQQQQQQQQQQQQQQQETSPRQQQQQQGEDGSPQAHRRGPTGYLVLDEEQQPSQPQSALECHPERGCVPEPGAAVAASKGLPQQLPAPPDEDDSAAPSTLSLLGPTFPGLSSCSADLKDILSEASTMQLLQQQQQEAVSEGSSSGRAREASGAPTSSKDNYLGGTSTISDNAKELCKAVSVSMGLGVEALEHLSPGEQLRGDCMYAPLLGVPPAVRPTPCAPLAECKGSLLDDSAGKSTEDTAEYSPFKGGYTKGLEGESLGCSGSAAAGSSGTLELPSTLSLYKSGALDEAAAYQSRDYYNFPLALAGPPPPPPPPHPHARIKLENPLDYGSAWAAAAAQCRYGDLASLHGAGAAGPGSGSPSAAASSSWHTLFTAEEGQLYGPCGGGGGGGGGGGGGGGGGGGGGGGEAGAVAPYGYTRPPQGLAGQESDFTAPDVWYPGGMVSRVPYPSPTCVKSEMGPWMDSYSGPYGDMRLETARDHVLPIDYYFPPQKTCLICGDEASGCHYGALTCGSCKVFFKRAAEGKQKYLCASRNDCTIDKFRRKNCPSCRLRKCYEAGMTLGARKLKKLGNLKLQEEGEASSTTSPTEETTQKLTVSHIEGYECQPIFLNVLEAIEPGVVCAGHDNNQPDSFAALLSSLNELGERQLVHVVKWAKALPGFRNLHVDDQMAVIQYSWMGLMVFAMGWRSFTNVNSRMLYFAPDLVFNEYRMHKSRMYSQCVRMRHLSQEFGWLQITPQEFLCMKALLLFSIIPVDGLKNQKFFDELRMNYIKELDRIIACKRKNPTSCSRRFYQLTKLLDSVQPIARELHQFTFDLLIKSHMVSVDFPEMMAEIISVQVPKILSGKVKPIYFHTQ
SMILES,Potency [1],outcome [2],Potency [3],outcome [4],Potency [5],Potency [6],Potency [7],Potency [8],outcome [9],Potency [10],Potency [11],Potency [12],outcome [13],Potency [14],outcome [15],Potency [16],Potency [17],outcome [18],Potency [19],Potency [20]
CNC(=O)Oc1ccc2c(c1)[C@]1(C)CCN(C)[C@@H]1N2C,inactive,inactive,inactive,inactive,inactive,inactive,inactive,inactive,inactive,inactive,inactive,inactive,inactive,inactive,inactive,inactive,inactive,inactive,,
CCOCCOCCOCCO,inactive,inactive,inactive,inactive,inactive,inactive,inactive,inactive,,inactive,inactive,,,inactive,inactive,inactive,inactive,inactive,inactive,
CCNc1cccc(C)c1,inactive,inactive,inactive,inactive,inactive,inactive,inactive,inactive,inactive,inactive,inactive,inactive,,inactive,inactive,inactive,inactive,inactive,,
CCO[Si](CCCN)(OCC)OCC,inactive,inactive,inactive,inactive,inactive,inactive,inactive,inactive,inactive,inactive,inactive,inactive,,inactive,inactive,inactive,inactive,inactive,,
C[C@]12CCC(=O)C=C1CC[C@@H]1[C@@H]2[C@@H](O)C[C@@]2(C)[C@H]1CC[C@]2(O)C(=O)CO,inactive,inactive,inactive,inactive,,,inactive,,inactive,inactive,inactive,,inactive,inactive,inactive,inactive,inactive,inactive,,inactive
COc1ccc(CCC(C)=O)cc1,inactive,inactive,inactive,inactive,inactive,inactive,inactive,inactive,,inactive,inactive,,,inactive,inactive,inactive,inactive,inactive,inactive,
CC(=O)Oc1ccc(C)cc1,inactive,inactive,,inactive,inactive,inactive,inactive,inactive,inactive,inactive,inactive,inactive,inactive,inactive,inactive,inactive,inactive,inactive,inactive,inactive
COc1ccc([N+](=O)[O-])cc1N,inactive,inactive,inactive,inactive,inactive,inactive,inactive,inactive,,inactive,inactive,inactive,,inactive,inactive,inactive,inactive,inactive,,
CCOCC(=O)O,inactive,inactive,inactive,inactive,inactive,inactive,inactive,inactive,inactive,inactive,inactive,inactive,,inactive,inactive,inactive,inactive,inactive,,
CCCCCCCCCCCCCCCCO,inactive,inactive,inactive,inactive,inactive,inactive,inactive,inactive,inactive,inactive,inactive,inactive,inactive,inactive,inactive,inactive,inactive,inactive,,
C=C(C)[C@H]1CC=C(C)C(=O)C1,inactive,inactive,inactive,inactive,inactive,inactive,inactive,inactive,inactive,inactive,inactive,,,inactive,inactive,inactive,inactive,inactive,,
CCOC(=O)n1ccn(C)c1=S,inactive,inactive,,inactive,inactive,inactive,inactive,inactive,inactive,inactive,inactive,inactive,inactive,inactive,inactive,inactive,inactive,inactive,inactive,
Clc1ccccn1,inactive,inactive,inactive,inactive,inactive,inactive,inactive,inactive,,inactive,inactive,,,inactive,inactive,inactive,inactive,inactive,,
CCCCOC(=O)c1ccc(N)cc1,inactive,inactive,inactive,inactive,inactive,inactive,inactive,24.2 µM (active) and inactive,inactive,inactive,inactive,inactive,inactive,inactive,inactive,inactive,inactive,inactive,,
OCc1cccc(Oc2ccccc2)c1,inactive,inactive,inactive,inactive,inactive,inactive,inactive,inactive,inactive,inactive,inactive,,,inactive,inactive,inactive,inactive,inactive,,31.1 µM (active)
O=C(O)c1ccccc1C(=O)O,inactive,inactive,inactive,inactive,inactive,inactive,inactive,inactive,inactive,inactive,inactive,inactive,,inactive,inactive,inactive,inactive,inactive,,
CC(C)(C#N)c1cc(Cn2cncn2)cc(C(C)(C)C#N)c1,inactive,inactive,inactive,inactive,inactive,inactive,inactive,inactive,inactive,inactive,inactive,,inactive,inactive,inactive,inactive,inactive,inactive,,
